Screening data from PubChem.
Many of the other results were omitted from the sample, so hits are more common in it than they were.
mcGAS MS inh: inhibitors of mouse cGAS. Q8C6L5. recombinant mouse cGAS, cGAMP by RapidFire MS. inhibition, % at 12.5 µM. hit rate 0.18% among 130,000. AID 1259397;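 active = inhibition of cGAS enzyme activity at or above 60%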;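 also: enzyme stimulated by 45 bp dsDNA with ATP and GTP substrates; cGAMP share of summed cGAMP plus half ATP and half GTP signals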
Target sequence (Q8C6L5 whole entry, looked up): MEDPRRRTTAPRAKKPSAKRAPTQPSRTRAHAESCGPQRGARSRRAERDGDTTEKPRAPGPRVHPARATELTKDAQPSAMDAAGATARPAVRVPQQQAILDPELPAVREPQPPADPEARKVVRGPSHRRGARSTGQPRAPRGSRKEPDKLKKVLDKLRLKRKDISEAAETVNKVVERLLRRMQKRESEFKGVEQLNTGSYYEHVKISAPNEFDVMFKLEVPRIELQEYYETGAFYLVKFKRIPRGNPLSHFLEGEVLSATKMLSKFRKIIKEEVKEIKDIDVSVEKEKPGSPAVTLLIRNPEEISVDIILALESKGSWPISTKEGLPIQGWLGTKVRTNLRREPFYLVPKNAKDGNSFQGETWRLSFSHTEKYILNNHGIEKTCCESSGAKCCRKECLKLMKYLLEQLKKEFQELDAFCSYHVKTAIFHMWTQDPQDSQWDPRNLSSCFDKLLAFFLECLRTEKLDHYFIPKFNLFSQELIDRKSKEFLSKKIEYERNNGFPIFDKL
Each line names hits and unclear results; the compound was inactive in the other large screens; ! = not confirmed by another sample.

CCc1ccccc1C1NCCCn2cccc21 (stereo unspecified)	none
CC1Sc2ccc(-c3ccco3)cc2N(Cc2ccc(Cl)cc2)C1=O (stereo unspecified)	mcGAS MS inh 65.7
Cc1ccc2ncnc(OCC(=O)Nc3cc(C)no3)c2c1	none
C=C(C)Cn1c(N2CCN(Cc3cccc(Cl)c3)CC2)nc2c1c(=O)[nH]c(=O)n2C	none
Cc1ccccc1N1CCN(C(=O)CC2C(=O)NCCN2Cc2cccc(F)c2F)CC1 (stereo unspecified)	none
COc1ccc(Cn2cccc(C)c2=O)c(Cl)c1	none
COc1ccc2cc(CNC(=O)NC(C)c3ccc(F)c(F)c3)ccc2c1 (stereo unspecified)	none
COc1ccc(C(C)NS(=O)(=O)c2ccc(Cl)cc2C(F)(F)F)cc1F (stereo unspecified)	none
CCOC(=O)C=C1SCC(=O)N1CC(=O)OCC	none
COc1ccc2cc(CN3CCCN(c4ccncc4)CC3)c(=O)[nH]c2c1	mcGAS MS inh 60
NCCCC1(C2OCCO2)CCOCC1	none
O=C(CS(=O)(=O)c1nnc2ccccn12)Nc1ccc(Cl)cc1	none
O=C(CN1CCCc2sccc2C1=O)Nc1ccc2nc(C3CC3)oc2c1	none
Cc1ccccc1C(=O)O/N=C1/C(=O)c2ccccc2-c2ccccc21	mcGAS MS inh 70
Cc1cc(C(=O)O)c2cc(-c3cn[nH]c3)ccc2n1	none
CCCc1nnc2sc(Cc3ccccc3Cl)nn12	none
COc1ccc(C2=C(C)N([O-])C(C)(C)[N+]2=O)cc1	none
NS(=O)(=O)c1ccc(C(=O)NCCCn2nc(-c3ccccc3)ccc2=O)cc1	none
CC1CCCN(C(=O)Cn2c(-c3ncccn3)noc2=O)C1 (stereo unspecified)	none
COc1coc(C(=O)Nc2nnc(C)s2)cc1=O	mcGAS MS inh 70
CNC(=O)c1ccc(-c2ccc(OC)c3ncccc23)s1	none
O=C1CN(c2ccc(C(=O)N3CCCN(c4ncccn4)CC3)cn2)CCN1	none
O=c1c(O)cccc2cc(O)c(O)c(O)c12	mcGAS MS inh 65
COc1ccc2[nH]c(=O)c(CN3CCCOC(Cn4cccn4)C3)cc2c1 (stereo unspecified)	none
CN1C(CCl)Nc2cc(Cl)c(S(N)(=O)=O)cc2S1(=O)=O (stereo unspecified)	none
CC(C)(C)OC(=O)N1CCC(O)(C(F)(F)F)C1 (stereo unspecified)	none
CCCc1noc(C(C)N2CCCN(C(=O)c3ccccc3Cl)CC2)n1 (stereo unspecified)	mcGAS MS inh 76
Cc1ccc2c(c1)c(CNC(=O)c1ccccc1C1CCNC1)nn2C (stereo unspecified)	none
O=c1/c(=C/c2ccc(N3CCOCC3)cc2)sc2nc3cc(Br)cnc3n12	mcGAS MS inh 81
CCC(C)(C)NC(=O)C(=O)N1CCC2(CC1)CN(C)CCN2C	none
O=C(NCc1nnc2n1CCCCC2)c1ccc(OCc2cscn2)cc1	none
C[n+]1c2cc(N)ccc2cc2ccc(N)cc21	mcGAS MS inh 99!
O=C(Cc1c[nH]c2ccc(Cl)cc12)NCC1(O)CCSC1 (stereo unspecified)	none
CC(=O)N1CCN(C(=O)C2CCC(C(=O)N3CCN(C(C)=O)CC3)CC2)CC1 (stereo unspecified)	none
CCc1ccc(O)c(NC(=S)NC(=O)c2cc(OC)c(OC)c(OC)c2)c1	none
CC(c1ccccc1-n1cccn1)n1cc2ncccc2c1O (stereo unspecified)	none
CCC1NC(=O)c2cc(S(N)(=O)=O)c(Cl)cc2N1 (stereo unspecified)	mcGAS MS inh 94
Cc1cc(N2CCC(CO)(CC3CCCCO3)CC2)nc2ccccc12 (stereo unspecified)	none
CCOc1cc(/C=c2\sc3nc4cc(Br)cnc4n3c2=O)ccc1O	none
COc1coc(C(=O)Nc2nc(C)cs2)cc1=O	none
C=C(N/N=C1/NC(=O)CS1)c1ccccc1	none
O=C(c1c[nH]c(=O)c(Cl)c1)N1CCOC(COc2cccc(C(F)(F)F)c2)C1 (stereo unspecified)	none
CC(NC(=O)c1cccc(CN2C(=O)CSC2=O)c1)C(C)(C)C (stereo unspecified)	none
CNC(=O)C(C)S(=O)(=O)Cc1cccc(Cl)c1 (stereo unspecified)	none
Cc1ccc(C(=O)Nc2ccc(N3CCNC(=O)C3)c(Cl)c2)cc1	none
CC(C)c1cc(C2CCN(C(=O)c3nc(C(C)C)cs3)CC2)[nH]n1	none
CC1=C(c2ccc(F)cc2)[N+](=O)C(C)(C)N1[O-]	none
N[n+]1cnn(CC(=O)c2ccccc2Br)c1	mcGAS MS inh 98
O=C(c1nn(-c2ccccc2)c(=O)c2ccccc12)N1CCC(C(=O)N2CCOCC2)CC1	none
N#CCCCCS(=O)(=O)Nc1ccc(N2CCCC2)c(F)c1	mcGAS MS inh 62.7
CC(=O)Oc1ccc(CN2C(=O)C(C)(C)ON=C2c2ccc(C)cc2)cc1	mcGAS MS inh 87.3
Cc1cc(O)cc(O)c1C(=O)O	none
CCCOC1CCCN(C(=O)CC(=O)Nc2ccc(C)cc2C)C1 (stereo unspecified)	none
CCOC(=O)C1=C(C)NC(C)=C(C(=O)OC)C1c1cccc([N+](=O)[O-])c1 (stereo unspecified)	none
CN(Cc1cc2cc(F)ccc2[nH]1)C(=O)C1(Cn2cccn2)CC1	none
Cc1ccc(C)c(NS(=O)(=O)c2cc(C(=O)O)ccc2F)c1	none
Cc1sc2ncc(C(=O)N3CCC4(CCCN(C)C4=O)C3)c(=O)n2c1C (stereo unspecified)	none
CC(C)C(NS(=O)(=O)c1cccc(Cl)c1)C(=O)N1CCN(c2ccccc2)CC1 (stereo unspecified)	none
COc1ccc(C(=O)N[C@@H](CCc2ccccc2)C(=O)NCC#N)c(OC)n1	none
O=C1NC2(CCOc3ccccc32)C(=O)N1CCN1C(=O)c2ccccc2C1=O (stereo unspecified)	none
Cc1cc(S(=O)(=O)N2CCCC(CNC(=O)c3cccnc3)C2)c(C)s1 (stereo unspecified)	none
O=C(c1cccc2ccccc12)C1CCCN(C(=O)CCc2ccccn2)C1 (stereo unspecified)	none
C=CCNC(=O)NC(=O)CSc1nncn1C	none
Nc1c2c(nc3ccccc13)CCCC2	none
O=C1C=CC(=O)N1c1cc(Cl)cc(Cl)c1	mcGAS MS inh 67
C[N+]1=C(c2ccccc2)c2c(Br)cc(Br)n2CC1	none
O=C(Cn1cnc2c(nnn2-c2ccc(F)cc2)c1=O)N1CCCCCC1	none
CCc1nn(-c2cc(Oc3cc(C)ccc3C)nc(C)n2)c(N)c1C#N	none
CCc1nnc(NC(=O)c2ccc(O)c(Cl)c2)s1	none
Oc1ccc2ccccc2c1N=Nc1c(O)ccc2ccccc12	none
O=C(O)C1Sc2[nH]c(=O)sc2C2c3cc(Cl)cc(Cl)c3OC(=O)C12 (stereo unspecified)	none
CCCCc1csc(C(=O)Nc2cc(C(N)=O)ccc2Cl)n1	none
O=C(COC(=O)C1(c2ccc(Cl)cc2)CCCC1)NCC(F)(F)F	none
N#Cc1cc(I)c(O)c([N+](=O)[O-])c1	mcGAS MS inh 95
Cc1ccc(OCc2cc(C(=O)N3CCC(C(=O)c4ccccc4)CC3)no2)cn1	none
CC(C)c1nc(NC(=O)c2ccc(CNC(=O)C(C)(C)C)cc2)n[nH]1	mcGAS MS inh 77
S=c1nc(-c2ccccc2)[nH]n1CN1CCc2ccccc2C1	mcGAS MS inh 76.9
N#Cc1ccccc1NC(=O)c1c(-c2ccccc2)c(-c2ccccc2)n[nH]c1=O	none
CCc1c2cc(OC)c(OC)cc2cc(=O)n1N	none
